Experimental data as given in PubChem BioAssay AID588676 (Johns Hopkins Ion Channel Center, 2011).
Screen size: about 310,000 compounds; about 3,900 (1.3%) were called active. The sample holds actives, similar compounds and a random draw of the others, so the mix is not that of the screen.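 Rule for the calls: active = calcium-response B-score plate-corrected more than 3 library SD below zero, starting fluorescence within 5 deviations, no agonist response on first addition; inactive = the rest.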 The source holds several records for some structures; these can differ, active in one and inactive in another.

These compounds were tested against Mas-related G-protein coupled receptor member X1 (Homo sapiens) (UniProt Q96LB2) (assay: blockade of BAM8-22-evoked MrgX1 calcium response – HEK293 cells, Fluo-4 calcium flux, primary screen (AID 588676;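 for B-score: peak minus trough fluorescence over baseline after final BAM8-22 challenge near maximal dose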)). Conditions: Fluo-4, BAM8-22 antagonism, at 10 µM; hits give low values.
Chain of Mas-related G-protein coupled receptor member X1 (Homo sapiens) (Q96LB2 whole entry, looked up): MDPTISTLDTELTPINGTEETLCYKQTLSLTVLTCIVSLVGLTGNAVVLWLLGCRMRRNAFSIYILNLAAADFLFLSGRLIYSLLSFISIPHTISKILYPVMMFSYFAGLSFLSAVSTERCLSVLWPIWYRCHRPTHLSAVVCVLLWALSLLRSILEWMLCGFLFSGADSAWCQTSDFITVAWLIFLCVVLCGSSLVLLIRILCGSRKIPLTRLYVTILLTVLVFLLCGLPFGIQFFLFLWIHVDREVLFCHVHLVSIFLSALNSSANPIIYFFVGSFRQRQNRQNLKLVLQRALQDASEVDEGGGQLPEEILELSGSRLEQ

Row | SMILES | B-score | outcome
1 | CCOC(=O)CSc1ncc(-c2cccc(Cl)c2)cn1 | inactive | 
2 | Nc1nc(NCc2ccccc2)n(-c2ccccc2)n1 | inactive | 
3 | Clc1ccc(C=NC23CN4CN(CN(C4)C2)C3)cc1 | -6.85 (active) | 
4 | N#CC1=C(N)Oc2c(ccc3cccnc23)C1c1ccncc1 (stereo not drawn) | inactive | 
5 | CN1CCC(=O)N([C@H](CO)Cc2ccccc2)CC1 | inactive | 
6 | CC(=O)Nc1ccc(S(=O)(=O)N2CCC(C(=O)N[C@@H](Cc3ccccc3)C(=O)O)CC2)cc1 | inactive | 
7 | COc1ccc(NC(=O)CN(Cc2ccccc2)S(C)(=O)=O)cc1OC | inactive | 
8 | CC1(C)CC(=O)C(N=Nc2c(F)cccc2F)=C(O)C1 | inactive | 
9 | O=S(=O)(c1ccc(F)cc1)N1CCN(C(=S)NC2CCCC2)CC1 | inactive | 
10 | N/C(=N\OS(=O)(=O)c1cccc([N+](=O)[O-])c1)c1ccncc1 | inactive | 
11 | CN(C)S(=O)(=O)c1cccc(NC(=S)NCc2ccc3c(c2)OCO3)c1 | inactive | 
12 | CC(C)CNC(=O)COC(=O)/C=C/c1ccco1 | inactive | 
13 | Cc1ccc(C)c(N2CCN(C(=O)Cn3ncn4cccc4c3=O)CC2)c1 | inactive | 
14 | O=C(COC(=O)c1cc(-c2cccs2)nn1-c1ccccc1)Nc1cc([N+](=O)[O-])ccc1Cl | inactive | 
15 | CCOc1ccc(C(C)=O)cc1COC(=O)CN1C(=O)NC2(CCCC2)C1=O | inactive | 
16 | CCS(=O)(=O)N1Cc2ccccc2CC1C(=O)Nc1nc2ccc(F)cc2s1 (stereo not drawn) | inactive | 
17 | CCN(CC)S(=O)(=O)c1ccc(N(C)Cc2cccc(OC)c2OC)nc1 | inactive | 
18 | CCOc1cc(/C=N/NC(=O)c2cc(-c3ccccc3)nc3ccccc23)ccc1O | inactive | 
19 | CCOc1ccc(Nc2nc(Cc3nnc(SCC(=O)c4ccc(C)cc4)o3)cs2)cc1 | inactive | 
20 | COC1=C(N2CCOCC2)C(=O)c2ccccc2C1=O | inactive | 
21 | COc1cc(CN(C)Cc2nc3cc(C(F)(F)F)ccc3c(=O)[nH]2)ccc1OC(F)F | inactive | 
22 | COc1ccc(Nc2nc(-c3cccnc3)nc3ccccc23)cn1 | inactive | 
23 | O=C(c1ccccc1)C(Cn1cncn1)C(Sc1ccccc1)c1ccccc1 (stereo not drawn) | -5.84 (active) | 

Row | SMILES | B-score | outcome
24 | CCOC(=O)C1CCN(C(=O)COC(=O)C2CCN(S(=O)(=O)c3ccc4c(c3)OCCO4)CC2)CC1 | inactive | 
25 | CCc1ccc(OC(C)C(=O)Nc2ccc(S(=O)(=O)Nc3cc(C)on3)cc2)cc1 (stereo not drawn) | inactive | 
26 | CC(NC(=O)c1ccccc1F)c1cccc2ccccc12 (stereo not drawn) | inactive | 
27 | CCOc1cc(C(=O)Nc2ncccn2)cc(OCC)c1OCC | inactive | 
28 | COc1ccc(C(=O)NC2CCCc3c2cnn3-c2cccc(C)c2C)c(OC)n1 (stereo not drawn) | -8.89 (active) | 
29 | COc1ccc([N+](=O)[O-])cc1NC(=O)COC(=O)/C=C/c1ccco1 | -24.1 (active) | 
30 | O=C(/C=C/c1ccc(Cl)cc1Cl)NCc1ccco1 | inactive | 
31 | Cc1ccc2cc(CN(c3ccc(C)c(C)c3)S(C)(=O)=O)c(=O)[nH]c2c1 | inactive | 
32 | Cc1no[n+]([O-])c1COc1ccccc1/C=C1\NC(=S)NC1=O | inactive | 
33 | Nc1ccc2nc3c(=O)[nH]c(=S)[nH]c3nc2c1 | inactive | 
34 | Cc1ccc(C(=O)N2CC(=O)Nc3ccc(F)cc3C2c2ccc(F)cc2)cc1 (stereo not drawn) | inactive | 
35 | CN(C)c1ccc(-n2cccc2/C=C2/SC(=Nc3ccc(F)cc3)NC2=O)cc1 | -5.31 (active) | 
36 | COc1ccc(-c2noc(C(C)NS(=O)(=O)c3ccc(NC(C)=O)cc3)n2)cc1 (stereo not drawn) | inactive | 
37 | Cc1ccc2cc(/C=N/NC(=O)[C@@H]3CCCN3)c(Cl)nc2c1 | inactive | 
38 | O=C(NCCCN1CCCC1=O)c1ccc(S(=O)(=O)Nc2ccccc2)cc1 | inactive | 
39 | Cc1ccc(NC(=O)c2nc[nH]c2C(=O)N[C@@H](CCCCNC(=O)OC(C)(C)C)C(=O)OC(C)(C)C)cc1 | -9.54 (active) | 
40 | N#CC1=C(N)Oc2c(sc3ccccc23)C1c1ccco1 (stereo not drawn) | -4.64 (active) | 
41 | CCOc1cc(S(=O)(=O)NCc2ccc3c(c2)OCO3)ccc1F | inactive | 
42 | Cc1cc(N2CCOCC2)nc2ccc(NC(=S)N3CCN(Cc4ccccc4)CC3)cc12 | inactive | 
43 | O=C(N/N=C/c1ccccc1O)C1CCCC1 | -4.79 (active) | 
44 | c1ccc(-c2[nH]ncc2-c2nc3ccccc3[nH]2)cc1 | -5.86 (active) | 
45 | O=C(Nc1ccc(Br)cc1)c1cc(S(=O)(=O)Nc2ccccn2)ccc1Cl | inactive | 
46 | CCCc1nnc(NC(=O)c2cc(OC)cc(OC)c2)s1 | inactive | 

Row | SMILES | B-score | outcome
47 | O=C(COC(=O)Cc1c[nH]c2ccccc12)NCCc1ccccc1 | inactive | 
48 | CCOc1ccccc1NC(=O)CCN1CCN(S(=O)(=O)c2ccc(OC)cc2)CC1 | -4.98 (active) | 
49 | COc1ccc(OCCCC(=O)OC(C)C(=O)Nc2ccccc2[N+](=O)[O-])cc1 (stereo not drawn) | inactive | 
50 | CCOC(=O)c1c(NC(=O)CSc2cn(CC)c3ccccc23)sc2c1CCC2 | -6.48 (active) | 
51 | O=C(COC(=O)C1CCN(S(=O)(=O)c2ccc3c(c2)OCCO3)CC1)Nc1ccccc1OC(F)F | -5.02 (active) | 
52 | CCCCN(C(=O)CCNC(=O)NC12CC3CC(CC(C3)C1)C2)c1c(N)n(CCCC)c(=O)[nH]c1=O | inactive | 
53 | NC(=O)CC[C@@H]1NC(=O)[C@@H]2CCCN2C(=O)c2cc([N+](=O)[O-])cc(F)c2NCCC[C@@H](C(N)=O)NC1=O | inactive | 
54 | CC(Sc1cccc[n+]1[O-])C(=O)Nc1cccc(S(=O)(=O)N2CCOCC2)c1 (stereo not drawn) | inactive | 
55 | O=C(CN1CCN(c2ccccn2)CC1)Nc1ccc(Br)cc1 | inactive | 
56 | Cc1ccc(N2C(=O)C3C4C=CC(CC4)C3C2=O)cc1Br (stereo not drawn) | inactive | 
57 | FC(F)(F)c1nc2ccccc2nc1N/N=C/c1ccc(Cl)cc1 | inactive | 
58 | Cc1ccc(N=C2NC(=O)/C(=C/C=C/c3ccco3)S2)cc1C | inactive | 
59 | CCOC(=O)c1cn(CC(=O)Nc2ccc(C(C)C)cc2)nn1 | inactive | 
60 | O=C(NC1CCCCC1)C1c2ccccc2C(=O)N1Cc1ccco1 (stereo not drawn) | -7.6 (active) | 
61 | COc1ccc(CCNC(=O)CCc2cn(C)c3ccccc23)c(OC)c1 | inactive | 
62 | Cc1cc(Nc2cc(N3CCN(C)CC3)nc(Sc3ccc(NC(=O)C4CC4)cc3)n2)n[nH]1 | -6.92 (active) | 
63 | CCOC(=O)C1=C(O)CSC1=Nc1cccc(Cl)c1 | -5.49 (active) | 
64 | CC(C)c1ccc2c(c1)c(SC(C)(C)C)c(CC(C)(C)C(=O)O)n2Cc1ccc(Cl)cc1 | -4.82 (active) | inactive
65 | CN1CCCN(S(=O)(=O)c2ccc3c(c2)OCCO3)CC1 | inactive | 
66 | Cc1occc1C(=O)NC1CCCN(Cc2ccc(CC(C)C)cc2)C1 (stereo not drawn) | inactive | 
67 | Cc1cccc(N(CC(=O)Nc2ccc(-c3nc4ccc(C)cc4s3)cc2)S(C)(=O)=O)c1 | inactive | 
